Measured values: PubChem BioAssay (NCATS)
Inconclusive results are not listed. Entries that show only a call come without a potency. Activity calls are given as the source filed them. Calls come from the whole dose curve; as a rule, active = well fitted inhibition curve with a large enough effect; inconclusive = small, poorly fitted or top-dose-only effect; inactive = flat fitted curve, though single readings scatter.

Assays:
[1] = biological target: Glutathione peroxidase 1 (Homo sapiens) (UniProt P07203); test: Primary qHTS Assay for Inhibitors of Recombinant Selenoprotein Glutathione Peroxidase 1 (GPX1) (AID 1845191); conditions: recombinant GPX1, GR-coupled NADPH fluorescence, 15 min; series mostly up to 48.8 µM
Method in brief: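 GR-coupled assay: compounds preincubated 30 min at room temperature with GPX1, then reaction started with CHP; final 10 nM GPX1, 1 mM GSH, 0.5 mM CHP, 0.5 mM NADPH, 100 nM GR, 0.01% BSA, pH 7.5 Tris buffer. NADPH fluorescence (340/450 nm) read at 0 and 15 min.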

[2] = biological target: Phospholipid hydroperoxide glutathione peroxidase GPX4 (Homo sapiens) (UniProt P36969); test: Primary qHTS Assay for Inhibitors of Recombinant Selenoprotein Glutathione Peroxidase 4 (GPX4) (AID 1845192); conditions: recombinant GPX4, GR-coupled NADPH fluorescence, 15 min; series mostly up to 50 µM
Method in brief: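 GR-coupled assay: recombinant GPX4 preincubated 30 min with compound at room temperature; final 200 nM GPX4, 1 mM GSH, 0.5 mM cumene hydroperoxide, 0.5 mM NADPH, 100 nM GR, 0.01% BSA, pH 7.5 Tris. NADPH fluorescence (340/450 nm) read at 0 and 15 min.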
Note: nearly all actives have a fitted effect of over 65% in size.

Sequence of Phospholipid hydroperoxide glutathione peroxidase GPX4 (Homo sapiens) (P36969 whole entry, looked up): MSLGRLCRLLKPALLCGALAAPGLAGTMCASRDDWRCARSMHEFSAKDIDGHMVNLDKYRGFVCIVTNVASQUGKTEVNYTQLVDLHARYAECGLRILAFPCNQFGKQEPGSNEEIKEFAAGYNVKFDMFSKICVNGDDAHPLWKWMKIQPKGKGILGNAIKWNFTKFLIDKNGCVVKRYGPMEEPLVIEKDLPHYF
Sequence of Glutathione peroxidase 1 (Homo sapiens) (P07203 whole entry, looked up): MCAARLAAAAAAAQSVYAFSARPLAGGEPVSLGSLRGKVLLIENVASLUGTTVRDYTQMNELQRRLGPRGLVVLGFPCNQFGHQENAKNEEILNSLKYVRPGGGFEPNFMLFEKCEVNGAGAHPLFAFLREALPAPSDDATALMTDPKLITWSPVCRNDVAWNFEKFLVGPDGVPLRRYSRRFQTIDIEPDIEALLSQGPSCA

| Structure (SMILES) | Potency [1] | Potency [2] |
| --- | --- | --- |
| CCCC(=O)OC(C(Cl)(Cl)Cl)P(=O)(OC)OC (configuration not stated) | inactive | inactive |
| CN1[C@H]2CC[C@@H]1[C@@H](C(=O)O)[C@@H](OC(=O)c1ccccc1)C2 | inactive | inactive |
| C=C(C)[C@H]1O[C@H]2CC[C@@]3(C)[C@@](O)(CC[C@H]4[C@@H]5OC(C)(C)[C@H]6C[C@@H]7C(=C)Cc8c(Cl)cc9[nH]c(c5c9c8[C@@]76O)[C@@]43C)[C@]23O[C@@H]3[C@H]1O | inactive | inactive |
| C[C@H](NC(=O)Cc1cc(F)cc(F)c1)C(=O)N[C@@H]1N=C(c2ccccc2)c2ccccc2N(C)C1=O | inactive | inactive |
| CC1CCC(C(C)C)C(OC(=O)c2ccccc2N)C1 (configuration not stated) | inactive | inactive |
| CO[C@H]1CC=C2CCN3CCC4=C(CC(=O)OC4)[C@]23C1 | inactive | inactive |
| Cc1[nH]c2ccc(O)cc2c1CCN | inactive | inactive |
| Nc1cc2c(ncn2CCOCP(=O)(O)O)c(=O)[nH]1 | inactive | inactive |
| O=C(OCCN1CCCCC1)C(O)(c1ccccc1)c1ccccc1 | inactive | inactive |
| C[N+]1(C)CCCCC1COC(=O)C(O)(c1ccccc1)c1ccccc1 (configuration not stated) | inactive | inactive |
| O=[N+]([O-])c1ccccc1 | inactive | inactive |
| CC(C)NP(=O)(NC(C)C)OP(=O)(NC(C)C)NC(C)C | inactive | inactive |
| CCNC(=O)[C@H]1O[C@@H](n2cnc3c(N)ncnc32)[C@H](O)[C@@H]1O | inactive | inactive |
| COc1ccc(OC)c(C(O)C(C)N)c1 (configuration not stated) | inactive | inactive |
| CCN(CC)C(=O)N[C@H]1C[C@@H]2c3cccc4[nH]cc(c34)C[C@H]2N(C)C1 | inactive | inactive |
| CC1C/C=C/C(O)C(O)CC/C=C/c2cc(O)cc(O)c2C(=O)O1 (configuration not stated) | inactive | inactive |
